M1 ag – activates human CHRM1 receptor | P11229 | CHO-K1 hM1, Fluo-8 calcium fluorescence, agonist mode; 0% DMSO, 100% acetylcholine EC100 | activation, % at 3 µM | 0.33% of 360,000 active;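 active means activation above the run's mean compound activation plus 3 SD, cut at about 16% in these data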;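 further: peak over basal fluorescence ratio within a 140 s kinetic read after compound addition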
Target sequence (P11229 whole entry, looked up): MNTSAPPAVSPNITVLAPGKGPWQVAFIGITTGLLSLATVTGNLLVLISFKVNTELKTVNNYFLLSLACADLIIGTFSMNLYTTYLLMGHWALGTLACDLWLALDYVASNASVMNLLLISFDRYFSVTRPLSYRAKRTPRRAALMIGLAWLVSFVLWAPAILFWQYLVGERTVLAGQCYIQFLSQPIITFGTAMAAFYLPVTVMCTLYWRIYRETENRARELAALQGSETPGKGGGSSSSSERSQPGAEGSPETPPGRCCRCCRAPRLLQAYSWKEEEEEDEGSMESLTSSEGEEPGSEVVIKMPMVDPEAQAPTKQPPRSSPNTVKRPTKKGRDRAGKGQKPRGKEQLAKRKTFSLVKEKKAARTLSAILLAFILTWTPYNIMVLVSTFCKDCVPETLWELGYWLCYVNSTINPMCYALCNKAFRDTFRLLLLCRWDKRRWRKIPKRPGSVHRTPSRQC
M1 antag – blocks human M1 muscarinic receptor; CHO-K1 hM1, Fluo-8 calcium fluorescence, ACh EC80 antagonist; inhibition, % at 3 µM; 1.3% of 360,000 active;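 active means percent inhibition above its own plate's cutoff, namely the mean of that plate's compound wells plus 3 SD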;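 further: peak over basal fluorescence ratio during 140 s after agonist addition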
CHO-K1 Ca antag – counter-screen for M1 antagonists: effect in parental CHO-K1 cells; AID 602250; ATP-induced calcium, Fluo-8 fluorescence; 0.6% of 360,000 active; inhibition, % at 3 µM;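 active means inhibition above a per-plate cutoff, the plate's mean sample inhibition plus 3 SD, cut at about 24% in these data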
CHO-K1 Ca PAM – counter-screen for M1 PAMs: effect in parental CHO-K1 cells; 0.02% of 360,000 active; ATP EC20, Fluo-8 calcium fluorescence; 0% at ATP EC20, 100% at ATP max; activation, % at 3 µM; AID 602247;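 active means activation above the run cutoff, the mean activation of all test compounds plus 3 SD, cut at about 40% in these data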;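 further: peak over basal fluorescence ratio in a 140 s read after ATP addition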
CHO-K1 Ca ag – counter-screen for M1 agonists: effect in parental CHO-K1 cells | 0.48% of 360,000 active | Fluo-8 calcium fluorescence; scaled to maximal ATP response, vehicle zero | activation, % at 3 µM; in the data active means activation above about 15%;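 further: untransfected CHO-K1 host cells lacking M1 receptor as counterscreen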
M1 PAM – human CHRM1 positive allosteric modulation; AID 588819; 0.088% of 360,000 active; activation, % at 3 µM; P11229; CHO-K1 hM1, Fluo-8 calcium fluorescence, ACh EC20; 0% = ACh EC20, 100% = maximal ACh; in the data active means activation above about 19%, passing the limit was not always enough
Hits are given with their value; . = inactive; / = no result shown. This is a sample that favours compounds with a hit; in the whole collection about 2.3% have one here.

SMILES	M1 ag	M1 antag	CHO-K1 Ca antag	CHO-K1 Ca PAM	CHO-K1 Ca ag	M1 PAM
O=Nc1c(O)n(Cc2c(Cl)cccc2Cl)c2ccccc12	36	.	.	.	.	.
Cc1nn(-c2ccccc2)c(Cl)c1CN(C(=O)CCl)c1cccc2ccccc12	.	.	.	.	.	.
O=S(=O)(NC1c2cccc3cccc(c23)C1Sc1ncccn1)c1ccccc1 (stereo not drawn)	.	.	.	.	.	.
COc1cccc(NC(=S)NC2CC(C)CC(C)(C)C2)c1 (stereo not drawn)	.	.	.	.	.	.
N#CCC(=O)Nc1ccc(C(=O)OCC(=O)N2CCN(C(=O)c3ccco3)CC2)cc1	.	.	.	.	.	.
Cc1ccc(-c2csc(=Nc3cccnc3)n2CCCN2CCCC2=O)cc1C	.	.	.	.	.	.
CC1CCCCN1CC(=O)Nc1ccccc1Sc1ccccc1 (stereo not drawn)	.	27.0	.	.	.	.
CNS(=O)(=O)c1cccc(C(=O)OCc2cc(=O)oc3c(C)c(O)ccc23)c1	.	.	.	.	15	.
COc1cccc(-c2ccc(NC(=O)C3CCCN(Cc4cccc(C)n4)C3)cc2)c1 (stereo not drawn)	.	53	.	.	.	.
CCCC[n+]1ccn(-c2nc3ccccc3nc2[N-]S(=O)(=O)c2ccc(C)cc2)c1	.	.	.	.	.	.
Cc1ccc(Cl)cc1-c1cc(C(=O)NCc2cc(C(F)(F)F)cc(C(F)(F)F)c2)[nH]n1	.	47	.	.	.	.
Cn1c(SCC(=O)N2CCN(S(=O)(=O)c3ccccc3)CC2)nc2ccccc21	.	.	.	.	.	.
Cc1ccc2c(cnn2C(=O)CCC(=O)NC2CCCCC2)c1	.	.	.	.	.	.
CC1=[N+](C)c2c(ccc3cccnc23)C1(C)C	.	.	34	.	16	.
CCCNC(=O)c1ccc(N2CCC3(CC2)CC(c2ccccc2)=NO3)c(NC(=O)c2ccccc2)c1	.	32	.	.	.	.
O=C(CN1CCN(C(c2ccccc2)c2ccccc2)CC1)NC(=O)NCc1ccco1	.	30.1	26.9	.	.	.
COc1cc(C(C)=O)ccc1OCC(=O)Nc1ccc(C)c(S(=O)(=O)N2CCCCCC2)c1	.	36.8	.	.	16.4	.
CCCCn1c(N)c(N(CC(C)C)C(=O)COC(=O)C2(c3ccccc3)CC2)c(=O)[nH]c1=O	.	.	.	.	.	.
Cc1ccc(NC(=S)NC2CCSc3ccccc32)cc1 (stereo not drawn)	.	79	.	.	.	.
O=C1Nc2ccccc2N=C(c2ccc3c(c2)OCO3)C1N(C(=O)c1ccc2ccccc2c1)C1CC1 (stereo not drawn)	.	.	.	.	.	.
O=C(NC(Cc1ccccc1)C(=O)O)/C(=C/c1ccc([N+](=O)[O-])cc1)NC(=O)c1ccco1 (stereo not drawn)	.	.	.	.	.	.
Cc1ccc2c3c(cccc13)-c1ccccc1C2=O	.	.	.	.	.	.
Cn1c(=O)[nH]c(=O)c2c1nc(N1CCOCC1)n2CCCSc1ncccn1	.	.	.	.	16	.
COc1cccc(CC2(CO)CCN(S(=O)(=O)N(C)C)CC2)c1	.	.	.	.	.	.
O=C(c1ccccc1Oc1ccc([N+](=O)[O-])cc1)N1CCOCC1	.	.	25	.	.	.
SMILES	M1 ag	M1 antag	CHO-K1 Ca antag	CHO-K1 Ca PAM	CHO-K1 Ca ag	M1 PAM
COc1ccc(-c2n[nH]c(C)c2-c2ccc(Cl)cc2)c(O)c1	.	.	.	.	.	.
C=CCOC(=O)C1=C(C)NC(C)=C(C(=O)OCC=C)C1c1cn(-c2ccccc2)nc1-c1ccco1	.	.	.	.	.	.
CC1=C(C(=O)N(C)C)CC(CC(=O)NCCCCc2ccccc2)C(=O)N1Cc1ccc(F)cc1 (stereo not drawn)	34.5	.	.	.	.	.
Cc1ccc(C(=O)NCCN2CCC(n3c(=O)[nH]c4ccccc43)CC2)cc1C	/	/	.	.	.	/
CCOC(=O)c1cccc(OS(=O)(=O)Cc2ccccc2)c1	.	.	.	.	.	.
COc1cc(C2NC(=O)NC(C)=C2C(=O)OCC2CCCCC2)ccc1O (stereo not drawn)	.	.	.	.	20.5	.
Cc1ccc(Cl)c(OCCCCN(C)Cc2ccccc2)c1	.	37.3	.	.	.	.
CCn1c(SCC(=O)Nc2cccc(C)c2)nc2nc3c(cc2c1=O)COC(C)(C)C3	.	.	.	.	16.0	.
CC(c1ccccc1)N1CC(C(=O)N2CCCC(C(N)=O)C2)CC1=O (stereo not drawn)	.	.	.	.	.	.
CCOC(=O)C1CCCN(c2cc(=O)n(C3CCCCC3)c(=O)[nH]2)C1 (stereo not drawn)	31	.	.	.	.	.
COc1cccc(CN(C)C(=O)c2cccc(S(=O)(=O)N3CCN(c4ccc(F)cc4)CC3)c2)c1OC	.	28	.	.	.	.
Cc1ccc(C2N(c3ccc(F)cc3)C(=O)C3CCCN32)cc1 (stereo not drawn)	.	.	.	.	.	.
Cc1ccccc1CSc1nn2c(=O)c(C)nnc2s1	.	.	24	.	.	.
C=CCOC(=O)C1=C(C)OC(N)=C(C#N)C1c1ccccc1F (stereo not drawn)	.	.	.	.	.	.
O=C(N/N=C/c1cccc2ccccc12)c1cccnc1	.	.	.	.	.	.
O=C(COC(=O)Cc1c[nH]c2ccccc12)NC1CCS(=O)(=O)C1 (stereo not drawn)	.	27	.	.	.	.
CCn1c(CNc2ccc(F)cc2)nnc1SCCN1CCCCC1	.	.	.	.	.	.
Cc1cc(C)nc(N2CCCC(C(=O)NCc3ccc4c(c3)OCO4)C2)n1 (stereo not drawn)	.	.	.	.	.	.
Cc1c(C(=O)N(CCO)Cc2ccccc2)oc2c(F)cccc12	.	.	.	.	.	.
O=C(c1ccc2c(c1)OCO2)C1CCCN(Cc2c(F)ccc(F)c2F)C1 (stereo not drawn)	.	88	.	.	.	.
O=C(c1cc(-c2ccncc2)nc2ccc(Br)cc12)N1CCN(Cc2ccc3c(c2)OCO3)CC1	.	43.0	.	.	.	.
Cc1ccc(/C=C/S(=O)(=O)NCCC(=O)NCc2ccc(F)cc2)cc1	.	.	.	.	.	.
